Data: PubChem BioAssay (NCATS)
Values joined by “and” are separate entries in the source; they are usually repeats but may differ in a detail not shown here. Identical values can stand only once. Results filed as inconclusive are left out. Active and inactive are the calls of the source. Calls come from the whole dose curve; as a rule, active = well fitted curve in the direction sought with a large enough effect; inconclusive = small, poorly fitted or top-dose-only effect, or another doubt; inactive = no such curve, though single readings can be large; an effect the other way counts as inactive or inconclusive.

The compounds below were run against Cellular tumor antigen p53 (Homo sapiens) (UniProt P04637) (assay: Primary qHTS for small molecule compounds that upregulate eGFP-tagged delta133p53alpha (in N-terminal) cells. (AID 2060322;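 note: cells pre-induced with doxycycline then dosed without doxycycline; 0% = DMSO vehicle and 100% = reference activator; nearly all actives have a fitted effect of over 75% in size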)). Settings: NCI-H358 eGFP-delta133p53alpha fluorescence, 24 h; activation: active compounds read high.
Cellular tumor antigen p53 (Homo sapiens), sequence (P04637 whole entry, looked up): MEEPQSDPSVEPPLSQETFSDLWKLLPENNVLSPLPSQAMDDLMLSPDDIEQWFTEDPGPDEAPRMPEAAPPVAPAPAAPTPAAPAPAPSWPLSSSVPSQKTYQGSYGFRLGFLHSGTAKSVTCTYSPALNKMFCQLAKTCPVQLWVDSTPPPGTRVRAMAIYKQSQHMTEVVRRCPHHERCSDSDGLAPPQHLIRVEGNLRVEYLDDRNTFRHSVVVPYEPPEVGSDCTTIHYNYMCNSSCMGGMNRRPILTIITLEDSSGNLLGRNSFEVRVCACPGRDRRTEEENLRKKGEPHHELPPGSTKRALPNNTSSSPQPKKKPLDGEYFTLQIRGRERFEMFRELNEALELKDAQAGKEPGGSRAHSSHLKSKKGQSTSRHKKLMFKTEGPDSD
Summary of the method: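 NCI-H358 cells pre-induced 24 h with 10 ng/ml doxycycline for eGFP-delta133p53alpha, plated dox-free and exposed 24 h at 37C to titrated compounds. Fixed, Hoechst-stained; gated GFP peak intensity by laser scanning cytometry, normalized to DMSO (0%) and 57.5 uM 5-azacytidine (100%).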
CCNC1(C(N)=O)CN(c2nc(C)nc3c(-c4ccc(Cl)cc4)c(-c4ccccc4Cl)nn23)C1 was tested, and the activation was -0.333% (inactive). With C=C(C)[C@H]1CC[C@]2(C(=O)O)CC[C@]3(C)C(CCC4[C@@]5(C)CCC(=O)C(C)(C)C5CC[C@]43C)C12 (stereo not given in full) the activation was -11.6% (inactive). CC12CCC(C(OC3OC(COC4OCC(O)(CO)C4O)C(O)C(O)C3O)C1)C(C)(C)O2 (stereo not given) was tested, and the activation was -13.4% (inactive). With C=C1CCC(OC(C)=O)C2(C)CC3(O)OC(=O)C(C)=C3CC12 (stereo not given) the activation was -2.29% (inactive). For CC(C)c1nc(N(C)S(C)(=O)=O)nc(-c2ccc(F)cc2)c1/C=C/[C@@H](O)C[C@@H](O)CC(=O)O, the activation was -19% (inactive). OC(CN1CCN(c2cccc(Cl)c2)CC1)C(c1ccccc1)c1ccccc1 (stereo not given) was tested, and the activation was -15.1% (inactive) and 17% (inactive). C=C1CCC2C(C)(C)CCCC2(C)C1CC/C(C)=C\CO (stereo not given) was tested, and the activation was -12.5% (inactive). COc1ccccc1NC(=O)OCC1CCN(C(=O)OC(C)(C)C)CC1 was tested, and the activation was -5.67% (inactive). With C[C@@H]1O[C@@H](O[C@H]2[C@H](O)[C@@H](C(=O)O)O[C@@H](O[C@H]3CC[C@@]4(C)C(CC[C@]5(C)C4CC=C4C6CC(C)(C)CC[C@]6(C(=O)O)CC[C@]45C)C3(C)C)[C@@H]2O[C@@H]2O[C@H](CO)[C@@H](O)[C@H](O)[C@H]2O)[C@H](O)[C@H](O)[C@H]1O (stereo not given in full) the activation was -2.29% (inactive). In the case of COC1CC(O[C@H]2CC[C@@]3(C)C(CCC4C3[C@H](OC(C)=O)[C@@H](OC(=O)/C=C/c3ccccc3)[C@]3(C)C(C(C)=O)CC[C@]43O)C2)OC(C)C1OC1CC(OC)C(OC2CC(OC)C(OC3OC(C)C(OC4OC(CO)C(O)C(O)C4O)C(OC)C3O)C(C)O2)C(C)O1 (stereo not given in full), the activation is reported as -13% (inactive).

What follows are compounds tested against Aldehyde dehydrogenase, mitochondrial (Homo sapiens) (UniProt P05091) (assay: qHTS for Inhibitors of the Aldehyde Dehydrogenase Family (ALDH2) Primary screen (AID 2061308;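 note: plate controls were vehicle for no effect and reference inhibitor for full effect; nearly all actives have a fitted effect of over 55% in size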)). Settings: ALDH2 enzyme inhibition qHTS, 1536-well; series mostly up to 56 µM; activity change, negative = inhibition: at the top concentration.
CC1OC(OC2C(O)C(OC3CCC4(C)C(CCC5(C)C4CC=C4C6CC(C)(COC7OC(CO)C(O)C(O)C7O)CC(O)C6(C)CCC45C)C3(C)C)OC(C(=O)O)C2O)C(O)C(O)C1OC1OCC(O)C(O)C1O (stereo not given) was tested, and the “activity change, negative = inhibition” value was -0.777% [at 16.9 µM] (inactive). COc1ccc(F)cc1-c1cc(NC(=O)[C@@H]2CCCNC2)ncc1Cl was tested, and the “activity change, negative = inhibition” value was 17.1% (inactive). CCS(=O)(=O)N1CC(CC#N)(n2cc(-c3ncnc4[nH]ccc34)cn2)C1 was tested, and the “activity change, negative = inhibition” value was -0.184% (inactive). CC1CCCC[C@H]2C(=O)C=C[C@H](O)[C@@H]2CC(=O)O1 (stereo not given in full) was tested, and the “activity change, negative = inhibition” value was -4.22% (inactive). In the case of O=C(/C=C/c1ccc(O)cc1)OCC1=CC2OC(=O)C3=CO[C@@H](O[C@@H]4O[C@H](CO)[C@@H](O)[C@H](O)[C@H]4O)[C@H]1[C@@H]32 (stereo not given in full), the “activity change, negative = inhibition” value is reported as 17.2% [at 28 µM] (inactive). C/C(=C/CO)CC[C@@H]1[C@@](C)(O)CCC2C(C)(C)CCC[C@]21C (stereo not given in full) was tested, and the “activity change, negative = inhibition” value was 10.4% (inactive). With C[C@@H](c1nc(-c2ccc(C#N)cc2)cs1)[C@](O)(Cn1cncn1)c1cc(F)ccc1F the “activity change, negative = inhibition” value was -1.29% (inactive). With COC1C(=O)CCC2(CO2)C1(O)C1(C)OC1CC=C(C)C (stereo not given) the “activity change, negative = inhibition” value was -2.31% (inactive). With CC(=O)OC1C(OC(=O)c2ccccc2)C2C(C)(C)CC(=O)CC2(C)C23CCC(C)(C2)C(O)CC13 (stereo not given) the “activity change, negative = inhibition” value was -4.3% [at 28 µM] (inactive). With CN(CC1COCCO1)S(=O)(=O)Nc1ccc2ccc3ncc(-c4cnn(C)c4)cc3c(=O)c2c1 (stereo not given) the “activity change, negative = inhibition” value was -6.21% (inactive). For CC1=C2CC3OC3(C)CCC3OC3(C)CC2OC1=O (stereo not given), the “activity change, negative = inhibition” value was -0.747% (inactive). With CC1=C(C(=O)O)/C(=C/CO[C@@H]2O[C@H](COC(=O)/C=C/c3ccc(O)cc3)[C@@H](O)[C@H](O)[C@H]2O)C(O)C1 (stereo not given in full) the “activity change, negative = inhibition” value was -10.1% [at 28 µM] (inactive). For C=C(C)C1CCC2(C(=O)OC3OC(COC4OC(CO)C(O)C(O)C4O)C(OC4OC(C)C(O)C(O)C4O)C(O)C3O)CCC3(C(=O)O)C(CCC4C5(C)CCC(=O)C(C)(C)C5CCC43C)C12 (stereo not given), the “activity change, negative = inhibition” value was 15.5% [at 16.9 µM] (inactive). In the case of O=C(OCC12OC1C=CC(OC(=O)c1ccccc1)C2O)c1ccccc1 (stereo not given), the “activity change, negative = inhibition” value is reported as 3.14% (inactive). For C[C@@H]1O[C@@H](OC[C@H]2O[C@@H](OCc3ccccc3)[C@H](O)[C@@H](O)[C@@H]2O)[C@H](O)[C@H](O)[C@H]1O, the “activity change, negative = inhibition” value was 2.87% [at 28 µM] (inactive). In the case of CC1=CC(=O)CC(C)(CO)C1(O)/C=C/C(C)O[C@@H]1O[C@H](CO)[C@@H](O)[C@H](O)[C@H]1O (stereo not given in full), the “activity change, negative = inhibition” value is reported as -3.28% [at 28 µM] (inactive). With COC(=O)/C=C/c1ccc(O[C@@H]2O[C@H](CO)[C@@H](O)[C@H](O)[C@H]2O)cc1 the “activity change, negative = inhibition” value was 17.6% (inactive). With CC(=O)C=C=C1C(C)(C)CC(O)CC1(C)O[C@@H]1O[C@H](CO[C@H]2OC[C@](O)(CO)[C@H]2O)[C@@H](O)[C@H](O)[C@H]1O (stereo not given in full) the “activity change, negative = inhibition” value was -4.31% [at 28 µM] (inactive). With CC1(C)CCC2(C(=O)OC3OC(COC4OC(CO)C(O)C(O)C4O)C(O)C(O)C3O)CCC3(C)C(=CCC4C5(C)CCC(OC6OCC(O)C(O)C6O)C(C)(C)C5CCC43C)C2C1O (stereo not given) the “activity change, negative = inhibition” value was 15.5% [at 16.9 µM] (inactive). For COC(=O)c1ccccc1O[C@@H]1O[C@H](CO[C@@H]2OC[C@@H](O)[C@H](O)[C@H]2O)[C@@H](O)[C@H](O)[C@H]1O, the “activity change, negative = inhibition” value was -3.36% [at 28 µM] (inactive). COC(=O)C1(Cc2ccc(O)cc2)OC(=O)C(OC)=C1c1ccc(O)cc1 (stereo not given) was tested, and the “activity change, negative = inhibition” value was 18.1% (inactive). In the case of Nc1ncnc2c1nc(Cl)n2C1OC2COP(=O)(O)OC2C1O (stereo not given), the “activity change, negative = inhibition” value is reported as 2.11% (inactive). With Cc1ccccc1-n1c([C@H](C)Nc2nc(N)nc3nc[nH]c23)nc2cccc(C)c2c1=O the “activity change, negative = inhibition” value was -0.691% (inactive). For CCC(CC)C(=O)Nc1sc2c(c1C#N)CCC(C(C)(C)CC)C2 (stereo not given), the “activity change, negative = inhibition” value was 5.18% (inactive). With COc1ccc(/C=C/C(=O)O[C@H]2[C@@H]3C=CO[C@@H](O[C@@H]4O[C@H](CO)[C@@H](O)[C@H](O)[C@H]4O)[C@@H]3[C@@]3(CO)O[C@@H]23)cc1O the “activity change, negative = inhibition” value was 0.868% [at 28 µM] (inactive). With CC12CC(c3ccoc3)OC(=O)C1CCC1(C)C2CCC(O)C1(C)O (stereo not given) the “activity change, negative = inhibition” value was 3.83% (inactive). For NC(=O)c1cnc(NCCc2ccc(O)c(Cl)c2)nc1NCc1ccccc1, the “activity change, negative = inhibition” value was -2.73% (inactive). With O=C(/C=C/c1ccc(O)cc1)OC1[C@H](O)CC(O)(C(=O)O)C[C@H]1O (stereo not given in full) the “activity change, negative = inhibition” value was -14.8% (inactive). In the case of O=C(O)CC(CCc1ccccc1)OC1OC(CO)C(O)C(O)C1O (stereo not given), the “activity change, negative = inhibition” value is reported as -3.4% (inactive). CCC(C)C(=O)O[C@H]1CCC=C2C=C[C@H](C)[C@H](CC[C@@H](O)C[C@@H](O)CC(=O)O)[C@H]21 (stereo not given in full) was tested, and the “activity change, negative = inhibition” value was -15.4% [at 28 µM] (inactive). In the case of CCNC1(C(N)=O)CN(c2nc(C)nc3c(-c4ccc(Cl)cc4)c(-c4ccccc4Cl)nn23)C1, the “activity change, negative = inhibition” value is reported as -17.7% (inactive). For C=C(C)[C@H]1CC[C@]2(C(=O)O)CC[C@]3(C)C(CCC4[C@@]5(C)CCC(=O)C(C)(C)C5CC[C@]43C)C12 (stereo not given in full), the “activity change, negative = inhibition” value was -8.67% [at 28 µM] (inactive). In the case of CC12CCC(C(OC3OC(COC4OCC(O)(CO)C4O)C(O)C(O)C3O)C1)C(C)(C)O2 (stereo not given), the “activity change, negative = inhibition” value is reported as 8.15% [at 28 µM] (inactive). With C=C1CCC(OC(C)=O)C2(C)CC3(O)OC(=O)C(C)=C3CC12 (stereo not given) the “activity change, negative = inhibition” value was 18.1% (inactive). For CC(C)c1nc(N(C)S(C)(=O)=O)nc(-c2ccc(F)cc2)c1/C=C/[C@@H](O)C[C@@H](O)CC(=O)O, the “activity change, negative = inhibition” value was -0.237% (inactive). With OC(CN1CCN(c2cccc(Cl)c2)CC1)C(c1ccccc1)c1ccccc1 (stereo not given) the “activity change, negative = inhibition” value was -3.52% (inactive). With C=C1CCC2C(C)(C)CCCC2(C)C1CC/C(C)=C\CO (stereo not given) the “activity change, negative = inhibition” value was -2.18% (inactive). With COc1ccccc1NC(=O)OCC1CCN(C(=O)OC(C)(C)C)CC1 the “activity change, negative = inhibition” value was 6.41% (inactive). For C[C@@H]1O[C@@H](O[C@H]2[C@H](O)[C@@H](C(=O)O)O[C@@H](O[C@H]3CC[C@@]4(C)C(CC[C@]5(C)C4CC=C4C6CC(C)(C)CC[C@]6(C(=O)O)CC[C@]45C)C3(C)C)[C@@H]2O[C@@H]2O[C@H](CO)[C@@H](O)[C@H](O)[C@H]2O)[C@H](O)[C@H](O)[C@H]1O (stereo not given in full), the “activity change, negative = inhibition” value was 13.6% [at 16.9 µM] (inactive). For COC1CC(O[C@H]2CC[C@@]3(C)C(CCC4C3[C@H](OC(C)=O)[C@@H](OC(=O)/C=C/c3ccccc3)[C@]3(C)C(C(C)=O)CC[C@]43O)C2)OC(C)C1OC1CC(OC)C(OC2CC(OC)C(OC3OC(C)C(OC4OC(CO)C(O)C(O)C4O)C(OC)C3O)C(C)O2)C(C)O1 (stereo not given in full), the activity change, negative = inhibition was 6.42% [at 11.2 µM] (inactive).
